Measurements as given in PubChem BioAssay (NCI).
The panel holds about 83,000 compounds, 20% with a hit somewhere; the sample as a whole holds those more often.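 Note: values are percent growth. 100 is the growth of untreated cells, values between 100 and 0 indicate rising inhibition; between -100 and 0 indicates cell death.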 Activity calls are given as the source filed them. The calls were made as follows: active = growth percent below 10; inactive = the rest.

Columns and labels:
Experiment in all cases: NCI-60 one-dose screen, 48 h (100 = growth as untreated, 0 = no growth, -100 = all killed)
Conditions in all cases: 10 µM unless noted
DU-145 prostate = test system: DU-145 prostate
K-562 leukemia = test system: K-562 leukemia
MALME-3M melanoma = test system: MALME-3M melanoma
MDA-MB-231 breast = test system: MDA-MB-231 breast
RXF 393 renal = test system: RXF 393 renal
SF-268 CNS = test system: SF-268 CNS
SF-295 CNS = test system: SF-295 CNS
M14 melanoma = test system: M14 melanoma
HCT-15 colon = test system: HCT-15 colon
HT29 colon = test system: HT29 colon
SNB-75 CNS = test system: SNB-75 CNS
SNB-19 CNS = test system: SNB-19 CNS
U251 CNS = test system: U251 CNS
PC-3 prostate = test system: PC-3 prostate
SK-MEL-5 melanoma = test system: SK-MEL-5 melanoma
UACC-62 melanoma = test system: UACC-62 melanoma
LOX IMVI melanoma = test system: LOX IMVI melanoma
SF-539 CNS = test system: SF-539 CNS
SK-MEL-28 melanoma = test system: SK-MEL-28 melanoma
UACC-257 melanoma = test system: UACC-257 melanoma

Measured: growth

COc1ncc(-c2ccc3ncnc(Nc4cccc(Cl)c4)c3c2)cc1NS(C)(=O)=O
inactive: DU-145 prostate 27.4% | K-562 leukemia 56.3% | MDA-MB-231 breast 43.8% | SF-268 CNS 44.8% | SF-295 CNS 32.1% | M14 melanoma 46.9% | HCT-15 colon 30.8% | HT29 colon 22.3% | SNB-19 CNS 37.6% | U251 CNS 46.8% | PC-3 prostate 25.9% | SK-MEL-5 melanoma 23.3% | UACC-62 melanoma 19.1% | LOX IMVI melanoma 35.3%
active: MALME-3M melanoma -2.69% | RXF 393 renal 7.92% | SNB-75 CNS 9.09%

O=C1Nc2ccccc2C12CC(c1ccccc1)=NN2 (stereo unspecified)
active: HT29 colon 8.14%
inactive: DU-145 prostate 88.1% | K-562 leukemia 18.5% | MALME-3M melanoma 40.1% | MDA-MB-231 breast 55.4% | RXF 393 renal 90.6% | SF-268 CNS 67.1% | SF-539 CNS 47% | M14 melanoma 38.1% | HCT-15 colon 33% | SNB-75 CNS 38.4% | SNB-19 CNS 68.7% | PC-3 prostate 48.2% | SK-MEL-5 melanoma 30.5% | UACC-62 melanoma 46.7% | LOX IMVI melanoma 48.4% | SK-MEL-28 melanoma 56.8%

CCN(CC)CCCC(C)N/C(=C1\C(=O)NC(=O)\C1=C(/NC(C)CCCN(CC)CC)c1cccc(OC)c1)c1cccc(OC)c1 (stereo unspecified)
inactive: SNB-75 CNS 30.5% | SNB-19 CNS 23.6%
active: DU-145 prostate 4.62% | K-562 leukemia -24.6% | MALME-3M melanoma -84.2% | MDA-MB-231 breast -50.9% | RXF 393 renal -20.8% | SF-268 CNS -24% | SF-539 CNS -80.6% | M14 melanoma -75.1% | HCT-15 colon 5.33% | HT29 colon -54.8% | PC-3 prostate -3.13% | SK-MEL-5 melanoma -91% | UACC-62 melanoma -14.7% | LOX IMVI melanoma -68.5% | SK-MEL-28 melanoma -83%

COc1ccc(/C=C2\N=C3SC=C(N)N3C2=O)cc1
active: K-562 leukemia 5.29% | MALME-3M melanoma -15.3% | RXF 393 renal -21.2% | HT29 colon 9.12% | SK-MEL-5 melanoma 4.65% | LOX IMVI melanoma -47.5%
inactive: DU-145 prostate 26.5% | MDA-MB-231 breast 42.5% | SF-268 CNS 37.3% | SF-539 CNS 26.7% | M14 melanoma 24.8% | HCT-15 colon 20.7% | SNB-75 CNS 25.2% | SNB-19 CNS 53.8% | PC-3 prostate 20.6% | UACC-62 melanoma 23%

O=C1Nc2ccc(Br)cc2C12CC(c1ccccc1)=NN2 (stereo unspecified)
inactive: DU-145 prostate 69.9% | K-562 leukemia 23.8% | MALME-3M melanoma 37.9% | MDA-MB-231 breast 50.6% | RXF 393 renal 61.4% | SF-268 CNS 58.7% | SF-539 CNS 32.9% | M14 melanoma 28.2% | HCT-15 colon 32.7% | HT29 colon 12.1% | SNB-75 CNS 28.1% | SNB-19 CNS 69.1% | PC-3 prostate 29.4% | SK-MEL-5 melanoma 23.9% | UACC-62 melanoma 48.2% | LOX IMVI melanoma 51.9% | SK-MEL-28 melanoma 56.2%

O=C(COCc1c(-c2ccccc2)no[n+]1[O-])Nc1ccc(C(=O)/C=C/c2ccc3c(c2)OCO3)cc1
inactive: DU-145 prostate 116% | K-562 leukemia 92.4% | MALME-3M melanoma 123% | MDA-MB-231 breast 101% | RXF 393 renal 95.9% | SF-268 CNS 97.9% | SF-295 CNS 103% | UACC-257 melanoma 93.3% | M14 melanoma 109% | HCT-15 colon 104% | SNB-75 CNS 120% | SNB-19 CNS 97.3% | PC-3 prostate 76.3% | SK-MEL-5 melanoma 94.4% | UACC-62 melanoma 97.5% | LOX IMVI melanoma 68.3% | SK-MEL-28 melanoma 112%

COc1cc(-c2c3sc(=O)[nH]c3nc3c2c(=O)[nH]n3C(C)C)cc2c1OCO2
inactive: DU-145 prostate 119% | K-562 leukemia 97.6% | MALME-3M melanoma 121% | MDA-MB-231 breast 101% | RXF 393 renal 94.5% | SF-268 CNS 115% | SF-295 CNS 83.5% | UACC-257 melanoma 99.2% | M14 melanoma 114% | HCT-15 colon 101% | HT29 colon 103% | SNB-75 CNS 85.2% | SNB-19 CNS 107% | PC-3 prostate 117% | SK-MEL-5 melanoma 96.9% | UACC-62 melanoma 105% | SK-MEL-28 melanoma 99.2%

O=S(=O)(NCCCNc1cc(-c2cn(-c3ccccc3)nc2-c2ccccc2)ccn1)c1ccc(C(F)(F)F)cc1
inactive: DU-145 prostate 75.9% | K-562 leukemia 15.8% | MALME-3M melanoma 70% | MDA-MB-231 breast 52.5% | RXF 393 renal 48% | SF-268 CNS 58.2% | SF-295 CNS 38.8% | M14 melanoma 53.1% | HCT-15 colon 41% | HT29 colon 20.5% | SNB-75 CNS 58.6% | SNB-19 CNS 66.9% | U251 CNS 44.4% | PC-3 prostate 17.6% | SK-MEL-5 melanoma 36.8% | UACC-62 melanoma 69.8% | LOX IMVI melanoma 54%

Nc1nc2c(c3ncccc13)C(c1cccc(Br)c1)Cc1ncccc1-2 (stereo unspecified)
inactive: DU-145 prostate 19.8% | K-562 leukemia 10.3% | MALME-3M melanoma 58.4% | MDA-MB-231 breast 20.4% | SF-268 CNS 56.4% | UACC-257 melanoma 37.9% | M14 melanoma 11.2% | HCT-15 colon 17.6% | SNB-75 CNS 30.1% | SNB-19 CNS 31.6% | U251 CNS 11.3% | PC-3 prostate 25.6% | SK-MEL-5 melanoma 31.8% | UACC-62 melanoma 27.4% | LOX IMVI melanoma 38.9%
active: RXF 393 renal -7.52% | SF-295 CNS 7.75%

O=c1c2cccc3c(Nc4c(F)cccc4F)ccc(c32)c2nc3ccccc3n12
inactive: DU-145 prostate 104% | K-562 leukemia 84.9% | MALME-3M melanoma 93.8% | MDA-MB-231 breast 82.1% | RXF 393 renal 116% | SF-268 CNS 97.8% | SF-539 CNS 100% | M14 melanoma 100% | HCT-15 colon 75.5% | HT29 colon 93.4% | SNB-75 CNS 80% | SNB-19 CNS 103% | PC-3 prostate 84.5% | SK-MEL-5 melanoma 81.8% | UACC-62 melanoma 86.9% | LOX IMVI melanoma 86.9% | SK-MEL-28 melanoma 109%

COc1cc(OC)c(/C=C/S(=O)(=O)Cc2ccc(OC)c(N)n2)c(OC)c1
active: DU-145 prostate 2.86% | K-562 leukemia 8.04% | SF-295 CNS 6.52% | HCT-15 colon 7.7% | U251 CNS 8.02% | SK-MEL-5 melanoma -31.2% | LOX IMVI melanoma 9.35%
inactive: MALME-3M melanoma 59.2% | MDA-MB-231 breast 15.3% | RXF 393 renal 43.8% | SF-268 CNS 39% | UACC-257 melanoma 47.8% | M14 melanoma 11.2% | SNB-75 CNS 40.5% | SNB-19 CNS 35.8% | PC-3 prostate 26.8% | UACC-62 melanoma 42.3% | SK-MEL-28 melanoma 53.7%

CCCCCCCCOC(=O)CC[C@@H](C)[C@H]1CC[C@H]2[C@@H]3[C@H](OC(=O)CCN)C[C@@H]4C[C@H](OC(=O)CCN)CC[C@]4(C)[C@H]3C[C@H](OC(=O)CCN)[C@]12C
active: K-562 leukemia -74.5%
inactive: DU-145 prostate 74.4% | MALME-3M melanoma 67.8% | MDA-MB-231 breast 69.3% | RXF 393 renal 109% | SF-268 CNS 69.7% | SF-539 CNS 56.3% | M14 melanoma 84.4% | HCT-15 colon 102% | HT29 colon 39.6% | SNB-75 CNS 63.9% | SNB-19 CNS 116% | PC-3 prostate 87.3% | SK-MEL-5 melanoma 97% | UACC-62 melanoma 104% | LOX IMVI melanoma 63.2% | SK-MEL-28 melanoma 58.4%

Nc1nc2c(c3ncccc13)C(c1ccc(Cl)c(Cl)c1)Cc1ncccc1-2 (stereo unspecified)
active: RXF 393 renal -25.4% | SF-295 CNS 1.19%
inactive: DU-145 prostate 35.5% | K-562 leukemia 11% | MALME-3M melanoma 47.1% | MDA-MB-231 breast 28.9% | SF-268 CNS 44.8% | UACC-257 melanoma 35.4% | M14 melanoma 20% | HCT-15 colon 18.2% | SNB-75 CNS 16.4% | SNB-19 CNS 32.1% | U251 CNS 16.9% | PC-3 prostate 19.5% | SK-MEL-5 melanoma 19.8% | UACC-62 melanoma 26.6% | LOX IMVI melanoma 28% | SK-MEL-28 melanoma 49.2%

COc1ccc(N(Cc2cc(OC)c(OC)c(OC)c2)C2OC(=O)c3ccccc32)cc1 (stereo unspecified)
inactive: DU-145 prostate 25.5% | K-562 leukemia 17.7% | MALME-3M melanoma 31.3% | MDA-MB-231 breast 41.1% | SF-268 CNS 44% | SF-295 CNS 16.3% | UACC-257 melanoma 70.8% | M14 melanoma 25.7% | HCT-15 colon 36.1% | SNB-19 CNS 53.3% | U251 CNS 19.4% | PC-3 prostate 25.2% | SK-MEL-5 melanoma 18.2% | UACC-62 melanoma 44.2% | LOX IMVI melanoma 46.2% | SK-MEL-28 melanoma 55.5%
active: RXF 393 renal -31.7% | SNB-75 CNS -6.32%

CS(=O)(CCCCN=C=S)=NC(=O)c1c(F)c(F)c(F)c(F)c1F (stereo unspecified)
inactive: DU-145 prostate 91.1% | K-562 leukemia 60.8% | MALME-3M melanoma 58.7% | MDA-MB-231 breast 91.8% | RXF 393 renal 94.2% | SF-268 CNS 101% | SF-295 CNS 97.8% | UACC-257 melanoma 83.5% | M14 melanoma 98.4% | HCT-15 colon 59.4% | SNB-75 CNS 97.4% | SNB-19 CNS 90.4% | U251 CNS 89.6% | PC-3 prostate 88.6% | SK-MEL-5 melanoma 98.7% | UACC-62 melanoma 88.7% | LOX IMVI melanoma 60.6% | SK-MEL-28 melanoma 97.6%

COc1ccc(-c2cc(/C=C3\C(=O)Nc4ccc(Cl)cc43)[nH]n2)cc1
inactive: DU-145 prostate 72.6% | K-562 leukemia 24% | MALME-3M melanoma 33.4% | MDA-MB-231 breast 73.9% | RXF 393 renal 51% | SF-268 CNS 66.3% | SF-295 CNS 47% | UACC-257 melanoma 51.7% | M14 melanoma 44.7% | HCT-15 colon 36.1% | SNB-75 CNS 49.8% | SNB-19 CNS 71.1% | U251 CNS 34.2% | PC-3 prostate 67.1% | SK-MEL-5 melanoma 37.9% | UACC-62 melanoma 40.6% | LOX IMVI melanoma 35.2% | SK-MEL-28 melanoma 61.7%
